Experimental data: PubChem BioAssay (NCI)
Several values for one entry are separate records, joined by “and”; a condition that tells them apart may be missing. Equal entries are not always repeated. About 83,000 compounds went through this panel and 20% of them were active in at least one assay; those are over-represented in the sample as a whole.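 48-hour exposure, single concentration, 96-well plates; percent growth endpoint where 0 means no net growth. Active: below 10.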

Columns and labels:
Assay in all cases: NCI-60 one-dose screen, 48 h (100 = growth as untreated, 0 = no growth, -100 = all killed)
Settings in all cases: 10 µM unless noted
SK-MEL-2 melanoma = tested on: SK-MEL-2 melanoma
EKVX NSCLC = tested on: EKVX NSCLC
SN12C renal = tested on: SN12C renal
UO-31 renal = tested on: UO-31 renal
TK-10 renal = tested on: TK-10 renal
ACHN renal = tested on: ACHN renal
CAKI-1 renal = tested on: CAKI-1 renal
A498 renal = tested on: A498 renal
CCRF-CEM leukemia = tested on: CCRF-CEM leukemia
MOLT-4 leukemia = tested on: MOLT-4 leukemia

Measured: growth

CN(C)C(=N)N=C(N)N
inactive: SK-MEL-2 melanoma 106% and 25.1% | EKVX NSCLC 113% | SN12C renal 95.3% and 127% | UO-31 renal 91.5% and 106% | TK-10 renal 119% and 149% | ACHN renal 92.8% and 115% | CAKI-1 renal 115% | A498 renal 128% and 106% | CCRF-CEM leukemia 79.9% | MOLT-4 leukemia 95.6% and 131%

O=c1[nH]c(=O)c2[nH]c(=O)[nH]c2[nH]1
inactive: SK-MEL-2 melanoma 137% | EKVX NSCLC 88.6% | SN12C renal 99.7% | UO-31 renal 85.7% | TK-10 renal 92.1% | ACHN renal 101% | CAKI-1 renal 101% | A498 renal 73.9% | CCRF-CEM leukemia 114% | MOLT-4 leukemia 113%

C/C(CC(C)C)=N/NC(N)=S
inactive: SK-MEL-2 melanoma 107% | EKVX NSCLC 59.6% | SN12C renal 87.2% | UO-31 renal 62.1% | TK-10 renal 105% | ACHN renal 98.3% | CAKI-1 renal 104% | A498 renal 87.6% | CCRF-CEM leukemia 43.8% | MOLT-4 leukemia 52.1%

CCCC(=O)Oc1ccc2ccccc2c1
inactive: SK-MEL-2 melanoma 104% | EKVX NSCLC 101% | SN12C renal 97% | UO-31 renal 76.8% | TK-10 renal 103% | ACHN renal 99% | CAKI-1 renal 103% | A498 renal 103% | CCRF-CEM leukemia 90.2% | MOLT-4 leukemia 92.3%

CCOC(C)=N
inactive: SK-MEL-2 melanoma 110% | EKVX NSCLC 134% | SN12C renal 105% | UO-31 renal 107% | TK-10 renal 107% | ACHN renal 104% | CAKI-1 renal 108% | A498 renal 120% | CCRF-CEM leukemia 98.6% | MOLT-4 leukemia 94.6%

O=S(=O)(O)c1ccc2cc(O)ccc2c1
inactive: SK-MEL-2 melanoma 106% | EKVX NSCLC 106% | SN12C renal 105% | UO-31 renal 95.1% | TK-10 renal 99.7% | ACHN renal 106% | CAKI-1 renal 99.5% | A498 renal 78.8% | CCRF-CEM leukemia 109% | MOLT-4 leukemia 103%

COC(=O)c1ccccc1Cl
inactive: SK-MEL-2 melanoma 108% | EKVX NSCLC 99.9% | SN12C renal 105% | UO-31 renal 93.8% | TK-10 renal 97.1% | ACHN renal 106% | CAKI-1 renal 99.6% | A498 renal 88.8% | CCRF-CEM leukemia 100% | MOLT-4 leukemia 105%

O=C(c1ccccc1)C1(Br)CCCCC1
inactive: SK-MEL-2 melanoma 104% | EKVX NSCLC 87.3% | SN12C renal 93.6% | UO-31 renal 82.2% | TK-10 renal 103% | ACHN renal 100% | CAKI-1 renal 89% | A498 renal 102% | CCRF-CEM leukemia 97.5% | MOLT-4 leukemia 103%

Clc1ccc2c(c1)N(C1CCCN(Cc3ccccc3)C1)c1ccccc1S2 (stereo not given)
inactive: SK-MEL-2 melanoma 17.1% | EKVX NSCLC 74.4% | SN12C renal 39.7% | UO-31 renal 66.7% | TK-10 renal 98.6% | ACHN renal 52.5% | CAKI-1 renal 48.7% | A498 renal 70.6% | CCRF-CEM leukemia 39.7% | MOLT-4 leukemia 70.3%

N=c1sc2ccccc2n1CC(=O)O
inactive: SK-MEL-2 melanoma 95.4% | EKVX NSCLC 104% | SN12C renal 94.1% | UO-31 renal 86.4% | TK-10 renal 96.9% | ACHN renal 105% | CAKI-1 renal 97.8% | A498 renal 102% | CCRF-CEM leukemia 85.8% | MOLT-4 leukemia 117%

c1ccc2c[n+](Cc3ccc4ccccc4n3)ccc2c1
inactive: SK-MEL-2 melanoma 102% | EKVX NSCLC 82.5% | SN12C renal 80% | UO-31 renal 82.4% | TK-10 renal 99.9% | ACHN renal 99.8% | CAKI-1 renal 102% | A498 renal 79.4% | CCRF-CEM leukemia 76.8% | MOLT-4 leukemia 92.4%

C(=N\OCCc1ccccc1)/c1ccccn1
inactive: SK-MEL-2 melanoma 124% and 104% | EKVX NSCLC 115% and 106% | SN12C renal 119% and 109% | UO-31 renal 109% and 98% | TK-10 renal 93.3% and 89.5% | ACHN renal 110% and 107% | CAKI-1 renal 105% and 100% | A498 renal 96.3% and 85.7% | CCRF-CEM leukemia 106% and 94.6% | MOLT-4 leukemia 101% and 93.1%
